PubChem BioAssay AID1347416 (National Center for Advancing Translational Sciences (NCATS), 2020)
The whole screen tested about 4,100 compounds, of which about 1,600 (39%) were called active. Another 25% or so got no clear call; they are omitted. Calls follow the shape of the dose curve; as a rule, active = well fitted inhibition curve with a large enough effect; inconclusive = small, poorly fitted or top-dose-only effect; inactive = no such curve, though single readings can be large or run the other way. Some of the results follow.

Test: qHTS Validation assay for Inhibitors of Plasmodium falciparum Dd2 growth in vitro; also: nearly all actives have a fitted effect of over 70% in size
Settings: P. falciparum Dd2 in RBCs, SYBR Green growth, 72 h; series mostly up to 28.7 µM; activity change, negative = inhibition: at the top concentration
Procedure, shortened: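 P. falciparum Dd2-infected red blood cells (2.5% hematocrit, 0.3% parasitemia) grown 72 h at 37 °C under 5% O2 with compounds in a titration, 29 uM to 0.5 nM final. Growth read as SYBR Green-1 fluorescence after ~16 h lysis; artesunate 300 nM as positive control.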
% is scaled to controls: 0 for no effect and ±100 for the full control effect; potency is read from the fitted curve at half-maximal effect.

SMILES	Potency	activity change, negative = inhibition
COc1ccc(-c2csc(NC(=O)C(CC(=O)O)N3CCOCC3)n2)cc1 (stereo not given)		-0.243% (inactive)
COc1cnc(-c2ccccn2)nc1NC(C)C	5.31 µM (active)	
Cc1nn(-c2ccccc2)c2c1C(O)n1c(nc3ccccc31)S2 (stereo not given)	5.31 µM (active)	
CCN1CCN(Cc2ccc(NC(=O)c3ccc(C)c(NC(=O)C(=O)c4c[nH]c5ccccc45)c3)cc2C(F)(F)F)CC1	1.5 µM (active)	
O=C(Cc1ccccc1)NCC1CN(Cc2cccc(Cl)c2)CC12CN(c1ccccc1)C2 (stereo not given)		5.28% (inactive)
COc1ccc(Nc2cnc3ccc(-c4ccc(OC)c(OC)c4)nn23)cc1	1.72 µM (active)	
Cc1sc2ncnc(SC(C)C(=O)N3c4ccccc4Sc4ccccc43)c2c1C (stereo not given)		-2.6% (inactive)
COc1ccc(-c2noc(-c3cccn3CC(=O)NC3CCCCC3)n2)cc1F		6.59% (inactive)
Cc1nc(-c2ccccn2)nc(N(C)c2ccccc2)c1Cl	5.31 µM (active)	
CC(C)(C)OC(=O)N1CCC(CC2CC(c3ccccc3)=NO2)(C(=O)NCc2ccccc2)CC1 (stereo not given)	2.66 µM (active)	
CCOCCCn1c(SCC(=O)NCCCOC)nc2c(sc3ccccc32)c1=O		59% (inactive)
Cc1c(O)c(CN(C)C)cc2c1oc(=O)c1ccccc12	4.22 µM (active)	
COc1ccc(S(=O)(=O)N2CCN(C(=O)c3cc(-c4ccccc4OC)n[nH]3)CC2)cc1		12.6% (inactive)
COCCNc1cc(N2CCN(C3CCCCC3)CC2)c2noc3c2c1C(=O)c1ccccc1-3	15 µM (active)	
COc1ccc(NC(C)C(=O)Nc2cc(C(F)(F)F)ccc2N2CCOCC2)c(OC)c1 (stereo not given)	0.842 µM (active)	
Cc1cn2nc(-c3nc(C4CCCN(C(=O)c5cccs5)C4)no3)cc2c(=O)[nH]1 (stereo not given)		-8.72% (inactive)
CC(OC(=O)c1ccc(OCC2CCCO2)cc1)C(=O)N(C)Cc1ccccc1 (stereo not given)		-9.4% (inactive)
O=C(N[C@H](c1ccccn1)C1CC(O)C1)c1cc(=O)n(-c2ccccc2)[nH]1 (stereo not given in full)	9.44 µM (active)	
CCc1ccc(C(=O)N2C[C@@H](CO)[C@H](c3ccccn3)C2)cc1		3.1% (inactive)
Cc1nn2c(c1-c1ccccc1Oc1ccccc1)N(C(=O)Cc1cccc(F)c1)CCC2		-17.3% (inactive)

SMILES	Potency	activity change, negative = inhibition
CCOc1ccccc1NC(=O)c1c(NC(=O)COc2ccccc2)sc2c1CCCCC2		0% (inactive)
Cn1cc(C(NS(=O)(=O)c2cccc3c2OCCO3)C2CC(O)C2)cn1 (stereo not given)		14.4% (inactive)
COC(=O)COc1ccc(-c2nccc(-c3ccccn3)n2)cc1		40% (inactive)
COc1ccc(CCNC(=O)c2cc3c(=O)n4cccc(C)c4nc3n(CC3CCCO3)c2=N)cc1 (stereo not given)		12.4% (inactive)
CC(C)C(=O)NCC1CN(Cc2ccccc2)C(=O)c2c(ccnc2-c2ccc(OCC(=O)O)cc2)O1 (stereo not given)	2.11 µM (active)	
Cc1ccc(NC(=O)Cn2c(-c3ccccc3)nc(C)c(CCO)c2=O)cc1Cl	10.6 µM (active)	
O=C(Cn1cc(-c2nnnn2-c2ccc(Cl)cc2)c(=O)c2ccccc21)c1ccccc1		10% (inactive)
Cc1ccc2oc(-c3cccc(NC(=O)c4cccc5c(Cl)cccc45)c3)nc2c1		31.7% (inactive)
CCn1cc(C(=O)O)c(=O)c2cnc(N3CCN(C(=S)Nc4ccccc4)CC3)nc21	3.76 µM (active)	
COCc1noc(CC2CCOC3(CCN(C(=O)c4c[nH]c5ccccc45)CC3)C2)n1 (stereo not given)		0.0446% (inactive)
COc1cc2nc(NCc3ccccc3)n3nc(-c4ccccc4)nc3c2cc1OC	0.422 µM (active)	
O=C(O)Cn1c(-c2ccccn2)nc2ccccc21		41% (inactive)
Cc1nnc(NC(=O)C2c3ccccc3C(=O)N(CC(C)C)C23CCCCC3)s1 (stereo not given)	15 µM (active)	
Cc1ccc2sc(N3CCN(C(=O)c4ccc([N+](=O)[O-])o4)CC3)nc2c1C	5.31 µM (active)	
O=C(CCCc1ccccc1)N1CCC[C@H]1c1nc(-c2ccccc2)no1		-16.8% (inactive)
O=C(NCc1ccco1)c1ccc2c(c1)N(Cc1c(F)cccc1Cl)C(=O)c1ccccc1S2	13.3 µM (active)	
O=C(NNc1ccnc2cc(Cl)ccc12)C1CCCCC1	7.5 µM (active)	
CC(=O)c1c(C)nc(C)nc1NC(=O)C(C)C		16.1% (inactive)
Cn1nc(C(F)(F)F)c(-c2ccc(F)cc2)c1NC(=O)Nc1ccc(F)cc1	1.88 µM (active)	
Cc1ccc(Oc2ccc(NC(=O)c3ccco3)cc2)cc1	10.6 µM (active)	

SMILES	Potency	activity change, negative = inhibition
CCN1CCC(Nc2ccnc3cc(Cl)ccc23)CC1	0.188 µM (active)	
Cc1csc2nc(COc3ccc(NC(=O)c4ccccc4F)cc3)cc(=O)n12		26.8% (inactive)
CCS(=O)(=O)N1CC(F)(F)C[C@H]1c1nc(CCOC)no1		13.7% (inactive)
Fc1cccc(CN2CCC(N3CC(OCC4CC4)C34CCCCC4)CC2)c1 (stereo not given)	4.22 µM (active)	
CCN(CC)c1ccc2oc(=O)c(C)nc2c1	6.68 µM (active)	
COc1ccccc1Nc1cnc2ccc(-c3ccc(F)cc3)nn12	6.85 µM (active)	
O=C(c1cccs1)c1cn(CCOc2ccc(Cl)cc2)c2ccccc12	5.96 µM (active)	
CC1CCCCN1CCCNC(=O)c1ccc2c(c1)sc1nc(-c3ccc(F)cc3)cn12 (stereo not given)	1.88 µM (active)	
CCOc1ccc(C2C(C(=O)Nc3ccccc3)=C(C)N=c3s/c(=C/c4cccc(OCC(=O)O)c4)c(=O)n32)cc1 (stereo not given)	5.31 µM (active)	
Cn1c(=O)c2nc(SCC(=O)Nc3ccc(Cl)c(Cl)c3)n(C)c2n(C)c1=O		26.8% (inactive)
O=C(c1ccsc1)N1CCN(c2nnc3ccc(C(F)(F)F)cn23)CC1		-20.5% (inactive)
N#C/C(=C\c1ccc(Cl)cc1)c1nc(-c2cc3ccccc3oc2=O)cs1		31.2% (inactive)
Cc1cccc(OCCc2noc(C3CCN(C(=O)c4n[nH]c(=O)c5ccccc45)C3)n2)c1 (stereo not given)		-9.66% (inactive)
c1ccc(-c2nc(NCc3ccco3)c3ccccc3n2)nc1	5.96 µM (active)	
CCc1noc(-c2cccn3c(CNC(=O)c4ccccc4F)nnc23)n1		0% (inactive)
O=C(CC(c1ccc(F)cc1)c1cn(Cc2ccccc2)c2ccc([N+](=O)[O-])cc12)N1CCOCC1 (stereo not given)	9.44 µM (active)	
COC(=O)[C@H](Cc1ccc(OC)cc1)NC(=O)[C@H]1CN(C(=O)c2ccc(N(C)C)cc2)CCN1C(=O)c1cccs1	0.188 µM (active)	
c1csc(-c2nc3nccc(-c4cc5ccccc5o4)n3n2)c1		16.8% (inactive)
OC[C@H]1CCN(Cc2ccc(-c3cccc(Cl)c3Cl)o2)C[C@@H]1O		-7.08% (inactive)
COc1ccc(-c2noc(CCCC(=O)O)n2)cc1		22.9% (inactive)
